Screening results from PubChem.
Measles inh – inhibitors of measles virus growth in infected cells; infected Vero cells, GFP fluorescence, 64 h; active compounds read low; 33,000 compounds, 0.1% hits; AID 745; z-score (no concentration beside the values); in the data active = z-score below about -3
Of the large screens only hits and unclear results are named; the others gave an inactive call. Only a selection was taken, and hits are over-represented in it overall.

COc1ccc(OC)c(-n2c(=S)[nH]c3cc(C(=O)Nc4ccc5c(c4)CCC5)ccc3c2=O)c1	none
O=C(Nc1cccnc1)c1cc(-c2cccs2)nc2ccccc12	none
CCc1ccccc1Nc1ncnc2c1cnn2-c1ccc(OC)cc1	none
COc1ccc(CNC(=O)c2ccc3c(=O)n(-c4cc(OC)ccc4OC)c(=S)[nH]c3c2)cc1	none
N#Cc1c(NC(=O)COc2ccccc2[N+](=O)[O-])sc2c1CCCC2	none
CCN(Cc1ccccc1)S(=O)(=O)c1cc(Br)cc2c1N(C(C)=O)CC2	Measles inh -5.58
CCN(c1ccccc1)S(=O)(=O)c1ccc2[nH]cc(C(=O)NC3CCCCC3)c(=O)c2c1	none
CC(C)c1ccc(NC(=O)c2cc(-c3cccs3)nc3ccccc23)cc1	none
CCOC(=O)C1=C(C(F)(F)F)Nc2nnnn2C1c1ccc(OC)c(OC)c1 (stereo not drawn)	none
O=C(Cc1ccccc1)Oc1ccc(N2C(=O)C3C4CCC(C4)C3C2=O)cc1 (stereo not drawn)	Measles inh -6.38
O=C(NC1CCCCCC1)c1c[nH]c2ccc(S(=O)(=O)N3CCc4ccccc43)cc2c1=O	Measles inh -3.19
CCOC(=O)CNCc1ccc(Cl)cc1	none
Cc1cccc(C)c1Nc1c(-c2ccccn2)nc2ccc(Br)cn12	none
CCCCN(CCCC)S(=O)(=O)c1cc(Br)cc2c1N(C(C)=O)CC2	none
Cc1c(C(=O)OC2CCCCCC2)[nH]c2c1C(=O)CC(c1cccs1)C2 (stereo not drawn)	none
COc1ccc(C2C(C(=O)Nc3ccc(Oc4ccccc4)cc3)CCC(=O)N2c2ccc(OC)cc2)cc1 (stereo not drawn)	none
Cc1ccc(CS(=O)(=O)c2ccc(C(=O)N3CCCC3)cc2[N+](=O)[O-])cc1	none
Cc1cccc(NC(=O)c2ccc(N3CCc4ccccc43)c([N+](=O)[O-])c2)c1	none
CC(=O)c1ccc(NC(=O)c2ccc(NS(=O)(=O)c3c(C)noc3C)cc2)cc1	none
O=C(CSc1nc2ccsc2c(=O)n1CCc1ccc(Cl)cc1)c1ccccc1	none
CC(C)CCNC(=O)CSc1nc2ccsc2c(=O)n1Cc1ccc2c(c1)OCO2	none
COc1ccc(OC(=O)c2ccc(N3C(=O)C4C5CCC(C5)C4C3=O)cc2)cc1 (stereo not drawn)	none
CC1CCC(NC(=O)C2c3ccccc3C(=O)N2CCCN2CCOCC2)CC1 (stereo not drawn)	Measles inh -4.9
COc1ccc(NC(=O)c2ccc(NS(=O)(=O)c3c(C)noc3C)cc2)cc1OC	none
O=c1c2sccc2nc(SCc2cccc([N+](=O)[O-])c2)n1-c1ccc(Br)cc1	none
Cc1cc(C)cc(Nc2ncnc3c2cnn3-c2ccccc2)c1	none
COc1cc(C(=O)N2CCc3ccccc32)c([N+](=O)[O-])cc1OC	none
COc1ccc(Br)cc1CN1C(=O)c2ccccc2C1C(=O)NC1CCC(C)CC1 (stereo not drawn)	none
O=C(Nc1ccc(-c2nc3cc(Cl)ccc3o2)cc1)c1ncn[nH]1	none
CCOc1cccc2c1OC1(C)CC2NC(=O)N1c1cccc(C(=O)N2CCN(c3ccccc3)CC2)c1 (stereo not drawn)	none
COc1cc(C(=O)NCc2ccccn2)c([N+](=O)[O-])cc1OC	none
CCN(CCNS(=O)(=O)c1cc(Br)cc2c1N(C(C)=O)CC2)c1ccccc1	none
COc1ccc(NC(=O)c2cc3n(n2)C(C(F)(F)F)CC(c2ccc(C)cc2)N3)cc1Cl (stereo not drawn)	none
Cc1ccc(CNC(=O)CSc2nc3ccsc3c(=O)n2Cc2ccccc2F)cc1	Measles inh -3.87
CCCCCC(=O)Nc1ccc(CC#N)cc1	none
O=C(OCc1ccccc1)c1cccc(N2C(=O)C3C4CCC(C4)C3C2=O)c1 (stereo not drawn)	none
CCOC(=O)c1ccc2nc(C)cc(Nc3ccc(C(=O)OC)cc3)c2c1	none
Cc1noc(C)c1S(=O)(=O)Nc1ccc(C(=O)Nc2ccc(C(C)C)cc2)cc1	Measles inh -3.69
COc1cc(C(=O)c2ccccc2)c([N+](=O)[O-])cc1OC	Measles inh -3.04
COc1ccc(Nc2ncnc3c2cnn3-c2ccccc2)c(OC)c1	Measles inh -3.32
O=C(NC1CCCCCCC1)C1c2ccccc2C(=O)N1CCCN1CCCCC1 (stereo not drawn)	none
COc1ccc(C2C(C(=O)N3CCCC3)CCC(=O)N2c2cc(OC)c(OC)c(OC)c2)cc1 (stereo not drawn)	none
CCCn1cnc2sc(C(=O)N3CCC(Cc4ccccc4)CC3)c(C)c2c1=O	none
Cc1ccc(Cn2c(SCC(=O)c3ccc(F)cc3)nc3ccsc3c2=O)cc1	none
Cc1ccc(Cl)cc1NC(=O)c1cc(-c2cccs2)nc2ccccc12	Measles inh -3.01
CCc1ccccc1NS(=O)(=O)c1ccc2[nH]cc(C(=O)NC3CCCC3)c(=O)c2c1	none
CCOc1ccc(C(=O)Oc2cccc3cccnc23)cc1Br	Measles inh -3.48
COc1ccc(C(=O)Oc2cccc3cccnc23)cc1OC	none
CCN(CC)C(=O)c1ccc2c(=O)n(-c3cc(OC)ccc3OC)c(=S)[nH]c2c1	Measles inh -5.5
COc1ccc(C2CC(C(F)(F)F)n3nc(C(=O)Nc4cc(OC)ccc4OC)cc3N2)cc1 (stereo not drawn)	none
CC(=O)Oc1cccc2cccnc12	none
